Data reported in the supplement of paper PMC8728848.
About 410 targets per protein were measured; listed, in parts, are those with the strongest signals and a random draw of the rest.

Experiments:
Test in all cases: glycan array binding signal (z-score within array); higher = stronger binding
Details in all cases: glycan notation: IUPAC condensed, linker removed
[1] = biological target: Fuc(a1-2)Gal(b1-3)GlcNAc(b1-2)Man(a1-3)[Fuc(a1-2)Gal(b1-3)GlcNAc(b1-2)Man(a1-6)]Man(b1-4)GlcNAc(b1-4)[Fuc(a1-6)]GlcNAc
In short: (§1)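 Columns mapping to the same glycan were averaged after glycan names were converted to IUPAC-condensed notation. The data come from 3228 arrays in the Consortium for Functional Glycomics database, limited to those with an available protein sequence. Binding is reported as a within-array Z-score averaged across arrays of one protein sequence and across linkers.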

[2] = biological target: Fuc(a1-2)Gal(b1-3)[Fuc(a1-4)]GlcNAc
In short: as §1

[3] = biological target: Fuc(a1-2)Gal(b1-3)[Fuc(a1-4)]GlcNAc(b1-2)Man(a1-3)[Fuc(a1-2)Gal(b1-3)[Fuc(a1-4)]GlcNAc(b1-2)Man(a1-3)]Man(b1-4)GlcNAc(b1-4)GlcNAc
In short: as §1

[4] = biological target: Fuc(a1-2)Gal(b1-3)[Fuc(a1-4)]GlcNAc(b1-2)Man(a1-3)[Fuc(a1-2)Gal(b1-3)[Fuc(a1-4)]GlcNAc(b1-2)Man(a1-6)]Man(b1-4)GlcNAc(b1-4)[Fuc(a1-6)]GlcNAc(b1-4)[Fuc(a1-6)]GlcNAc
In short: as §1

[5] = biological target: Fuc(a1-2)Gal(b1-4)GlcNAc(b1-2)Man(a1-3)[Fuc(a1-2)Gal(b1-4)GlcNAc(b1-2)Man(a1-6)]Man(b1-4)GlcNAc(b1-4)[Fuc(a1-6)]GlcNAc
In short: as §1

[6] = biological target: Fuc(a1-2)Gal(b1-4)GlcNAc(b1-3)Gal(b1-4)GlcNAc(b1-2)Man(a1-3)[Fuc(a1-2)Gal(b1-4)GlcNAc(b1-3)Gal(b1-4)GlcNAc(b1-2)Man(a1-6)]Man(b1-4)GlcNAc(b1-4)GlcNAc
In short: as §1

[7] = biological target: Fuc(a1-2)Gal(b1-4)[Fuc(a1-3)]GlcNAc
In short: as §1

[8] = biological target: Fuc(a1-2)Gal3S(b1-4)GlcNAc
In short: as §1

[9] = biological target: Fuc(a1-2)Gal6S(b1-3)GlcNAc6S
In short: as §1

[10] = biological target: Fuc(a1-2)Gal6S(b1-4)Glc6S
In short: as §1

[11] = biological target: Fuc(a1-2)[GalNAc(a1-3)]Gal(b1-3)GalNAc(a1-3)[Fuc(a1-2)]Gal(b1-4)GlcNAc
In short: as §1

[12] = biological target: Fuc(a1-2)[GalNAc(a1-3)]Gal(b1-3)GalNAc(b1-3)Gal(a1-4)Gal(b1-4)Glc
In short: as §1

[13] = biological target: Fuc(a1-3)[Gal(b1-4)]GlcNAc(b1-6)GalNAc
In short: as §1

[14] = biological target: Fuc(a1-3)[Gal(b1-4)]GlcNAc6S
In short: as §1

[15] = biological target: Gal(a1-2)Gal
In short: as §1

[16] = biological target: Gal(a1-3)Gal(b1-3)GlcNAc(b1-2)Man(a1-3)[Gal(a1-3)Gal(b1-3)GlcNAc(b1-2)Man(a1-6)]Man(b1-4)GlcNAc(b1-4)GlcNAc
In short: as §1

[17] = biological target: Gal(a1-3)Gal(b1-3)GlcNAc(b1-6)GalNAc
In short: as §1

[18] = biological target: Gal(a1-3)Gal(b1-4)[Fuc(a1-3)]GlcNAc(b1-2)Man(a1-3)[Gal(a1-3)Gal(b1-4)[Fuc(a1-3)]GlcNAc(b1-2)Man(a1-6)]Man(b1-4)GlcNAc(b1-4)GlcNAc
In short: as §1

[19] = biological target: Gal(a1-4)Gal(b1-3)GlcNAc(b1-2)Man(a1-3)[Gal(a1-4)Gal(b1-3)GlcNAc(b1-2)Man(a1-6)]Man(b1-4)GlcNAc(b1-4)GlcNAc
In short: as §1

[20] = biological target: Gal(a1-4)Gal(b1-4)GlcNAc(b1-3)Gal(b1-4)Glc
In short: as §1

[21] = biological target: Gal(b1-3)[Fuc(a1-4)]GlcNAc(b1-2)Man(a1-3)[Gal(b1-3)[Fuc(a1-4)]GlcNAc(b1-2)Man(a1-6)]Man(b1-4)GlcNAc(b1-4)[Fuc(a1-6)]GlcNAc
In short: as §1

[22] = biological target: Gal(b1-3)[Neu5Ac(b2-6)]GalNAc
In short: as §1

[23] = biological target: Gal(b1-4)GlcNAc(b1-2)Man(a1-3)[Gal(b1-4)GlcNAc(b1-2)Man(a1-6)][GlcNAc(b1-4)]Man(b1-4)GlcNAc(b1-4)[Fuc(a1-6)]GlcNAc
In short: as §1

[24] = biological target: Gal(b1-4)GlcNAc(b1-2)[Gal(b1-4)GlcNAc(b1-6)]Man(a1-6)[Gal(b1-4)GlcNAc(b1-2)Man(a1-3)]Man(b1-4)GlcNAc(b1-4)GlcNAc
In short: as §1

[25] = biological target: Gal(b1-4)GlcNAc(b1-3)Gal(b1-3)GalNAc
In short: as §1

[26] = biological target: Gal3S(b1-4)Glc6S
In short: as §1

[27] = biological target: Gal3S6S(b1-4)GlcNAc6S
In short: as §1

[28] = biological target: GalNAc(b1-4)Gal(b1-4)Glc
In short: as §1

[29] = biological target: GalNAc(b1-4)GlcNAc(b1-2)Man(a1-3)[GalNAc(b1-4)GlcNAc(b1-2)Man(a1-6)]Man(b1-4)GlcNAc(b1-4)GlcNAc
In short: as §1

[30] = biological target: Glc(a1-6)Glc(a1-6)Glc(a1-6)Glc
In short: as §1

[31] = biological target: GlcNAc(a1-4)Gal(b1-4)GlcNAc(b1-3)Gal(b1-4)[Fuc(a1-3)]GlcNAc(b1-3)Gal(b1-4)[Fuc(a1-3)]GlcNAc
In short: as §1

[32] = biological target: GlcNAc(b1-2)Gal(b1-3)GalNAc
In short: as §1

[33] = biological target: GlcNAc(b1-2)[GlcNAc(b1-4)]Man(a1-3)[GlcNAc(b1-4)][GlcNAc(b1-2)[GlcNAc(b1-6)]Man(a1-6)]Man(b1-4)GlcNAc(b1-4)GlcNAc
In short: as §1

[34] = biological target: GlcNAc(b1-3)Gal(b1-4)GlcNAc(b1-3)Gal(b1-4)GlcNAc(b1-3)Gal(b1-4)GlcNAc(b1-2)[GlcNAc(b1-3)Gal(b1-4)GlcNAc(b1-3)Gal(b1-4)GlcNAc(b1-3)Gal(b1-4)GlcNAc(b1-6)]Man(a1-6)[GlcNAc(b1-3)Gal(b1-4)GlcNAc(b1-3)Gal(b1-4)GlcNAc(b1-3)Gal(b1-4)GlcNAc(b1-2)Man(a1-3)]Man(b1-4)GlcNAc(b1-4)[Fuc(a1-6)]GlcNAc
In short: as §1

[35] = biological target: GlcNAc(b1-3)Gal(b1-4)GlcNAc(b1-3)Gal(b1-4)GlcNAc(b1-3)Gal(b1-4)GlcNAc(b1-3)Gal(b1-4)GlcNAc(b1-2)[GlcNAc(b1-3)Gal(b1-4)GlcNAc(b1-3)Gal(b1-4)GlcNAc(b1-3)Gal(b1-4)GlcNAc(b1-3)Gal(b1-4)GlcNAc(b1-6)]Man(a1-6)[GlcNAc(b1-3)Gal(b1-4)GlcNAc(b1-3)Gal(b1-4)GlcNAc(b1-3)Gal(b1-4)GlcNAc(b1-3)Gal(b1-4)GlcNAc(b1-2)Man(a1-3)]Man(b1-4)GlcNAc(b1-4)[Fuc(a1-6)]GlcNAc
In short: as §1

[36] = biological target: GlcNAc(b1-4)GlcNAc(b1-4)GlcNAc(b1-4)GlcNAc(b1-4)GlcNAc
In short: as §1

[37] = biological target: GlcNAc(b1-4)GlcNAc(b1-4)GlcNAc(b1-4)GlcNAc(b1-4)GlcNAc(b1-4)GlcNAc
In short: as §1

[38] = biological target: Neu5Ac(a2-3)Gal(b1-3)GlcNAc(b1-2)[Neu5Ac(a2-3)Gal(b1-3)GlcNAc(b1-4)]Man(a1-6)[Neu5Ac(a2-3)Gal(b1-3)GlcNAc(b1-2)Man(a1-3)]Man(b1-4)GlcNAc(b1-4)GlcNAc
In short: as §1

[39] = biological target: Neu5Ac(a2-3)Gal(b1-3)GlcNAc(b1-6)GalNAc
In short: as §1

[40] = biological target: Neu5Ac(a2-3)Gal(b1-4)GlcNAc(b1-2)Man(a1-3)[Neu5Ac(a2-6)Gal(b1-4)GlcNAc(b1-2)Man(a1-6)]Man(b1-4)GlcNAc(b1-4)GlcNAc
In short: as §1

[41] = biological target: Neu5Ac(a2-3)Gal(b1-4)[Fuc(a1-3)]GlcNAc(b1-6)[Gal(b1-3)]GalNAc
In short: as §1

[42] = biological target: Neu5Ac(a2-3)Gal6S(b1-4)GlcNAc
In short: as §1

[43] = biological target: Neu5Ac(a2-6)Gal(b1-4)GlcNAc(b1-2)Man(a1-3)[Neu5Ac(a2-6)Gal(b1-4)GlcNAc(b1-2)Man(a1-6)]Man(b1-4)GlcNAc(b1-4)GlcNAc
In short: as §1

[44] = biological target: Neu5Ac(a2-6)Gal(b1-4)GlcNAc(b1-2)Man(a1-3)[Neu5Ac(a2-6)Gal(b1-4)GlcNAc(b1-2)Man(a1-6)]Man(b1-4)GlcNAc(b1-4)[Fuc(a1-6)]GlcNAc
In short: as §1

[45] = biological target: Neu5Ac(a2-6)GalNAc(b1-4)GlcNAc6S
In short: as §1

[46] = biological target: Neu5Ac(a2-8)Neu5Ac(a2-3)Gal(b1-3)GalNAc(b1-4)[Neu5Ac(a2-3)]Gal(b1-4)Glc
In short: as §1

[47] = biological target: Neu5Ac(a2-8)Neu5Ac(a2-3)[GalNAc(b1-4)]Gal(b1-4)Glc
In short: as §1

[48] = biological target: Neu5Ac(a2-8)Neu5Ac(a2-8)Neu5Ac(a2-3)[Gal(b1-3)GalNAc(b1-4)]Gal(b1-4)Glc
In short: as §1

[49] = biological target: Neu5Ac(a2-8)Neu5Ac(a2-8)Neu5Ac(a2-8)Neu5Ac(a2-3)[GalNAc(b1-4)]Gal(b1-4)Glc
In short: as §1

[50] = biological target: Neu5Ac(a2-8)Neu5Gc(a2-3)Gal(b1-4)GlcNAc
In short: as §1

B1: OGAA (protein)
chain: MVQKESQATLEERESELSSNPAASAGASLEPPAAPAPGEDNPAGAGGAAVAGAAGGARRFLCGVVEGFYGRPWVMEQRKELFRRLQKWELNTYLYAPKDDYKHRMFWREMYSVEEAEQLMTLISAAREYEIEFIYAISPGLDITFSNPKEVSTLKRKLDQVSQFGCRSFALLFADIDHNMCAADKEVFSSFAHAQVSITNEIYQYLGEPETFLFCPTEYCGTFCYPNVSQSPYLRTVGEKLLPGIEVLWTGPKVVSKEIPVESIEEVSKIIKRAPVIWDNIHANDYDQKRLFLGPYKGRSTELIPRLKGVLTNPNCEFEANYVAIHTLATWYKSNMNGVRKDVVMTDSEDSTVSIQIKLENEGSDEDIETDVLYSPQMALKLALTEWLQEFGVPHQY
- glycan array binding signal (z-score) [1]: 0.026
- glycan array binding signal (z-score) [2]: -0.076
- glycan array binding signal (z-score) [3]: 0.285
- glycan array binding signal (z-score) [4]: 0.251
- glycan array binding signal (z-score) [5]: 0.206
- glycan array binding signal (z-score) [6]: 0.006
- glycan array binding signal (z-score) [7]: -0.07
- glycan array binding signal (z-score) [8]: -0.06
- glycan array binding signal (z-score) [9]: 1.74
- glycan array binding signal (z-score) [10]: 0.205
- glycan array binding signal (z-score) [11]: 22.9
- glycan array binding signal (z-score) [12]: 8.04
- glycan array binding signal (z-score) [13]: 0.242
- glycan array binding signal (z-score) [14]: -0.107
- glycan array binding signal (z-score) [15]: 0.002
- glycan array binding signal (z-score) [16]: 0.031
- glycan array binding signal (z-score) [17]: -0.107
- glycan array binding signal (z-score) [18]: 0.644
- glycan array binding signal (z-score) [19]: -0.007
- glycan array binding signal (z-score) [20]: -0.098
- glycan array binding signal (z-score) [21]: 0.357
- glycan array binding signal (z-score) [22]: -0.096
- glycan array binding signal (z-score) [23]: -0.009
- glycan array binding signal (z-score) [24]: -0.08
- glycan array binding signal (z-score) [25]: -0.11
- glycan array binding signal (z-score) [26]: -0.088
- glycan array binding signal (z-score) [27]: -0.045
- glycan array binding signal (z-score) [28]: -0.096
- glycan array binding signal (z-score) [29]: -0.075
- glycan array binding signal (z-score) [30]: -0.081
- glycan array binding signal (z-score) [31]: 0.075
- glycan array binding signal (z-score) [32]: -0.094
- glycan array binding signal (z-score) [33]: -0.071
- glycan array binding signal (z-score) [34]: -0.048
- glycan array binding signal (z-score) [35]: -0.029
- glycan array binding signal (z-score) [36]: -0.126
- glycan array binding signal (z-score) [37]: -0.102
- glycan array binding signal (z-score) [38]: 0.068
- glycan array binding signal (z-score) [39]: -0.047
- glycan array binding signal (z-score) [40]: -0.118
- glycan array binding signal (z-score) [41]: -0.025
- glycan array binding signal (z-score) [42]: -0.047
- glycan array binding signal (z-score) [43]: -0.079
- glycan array binding signal (z-score) [44]: -0.088
- glycan array binding signal (z-score) [45]: -0.012
- glycan array binding signal (z-score) [46]: -0.107
- glycan array binding signal (z-score) [47]: -0.086
- glycan array binding signal (z-score) [48]: -0.094
- glycan array binding signal (z-score) [49]: -0.107
- glycan array binding signal (z-score) [50]: -0.042
